The campaign covered roughly 69,000 compounds. About 8,600 (12%) showed an effect of 50% or more. The list comes from a sample in which strong results are over-represented; it also holds similar structures and randomly drawn compounds.

The test system of the experiment is Plasmodium berghei. Nature of the experiment: Screen against P. berghei liver stage (PbLuc), transformed with Luciferase, at 10uM. The class given is functional, HepG2. The following applies: tested at 10 uM.
Regarding `COC(CNC(=O)C1CC1)c1ccc(C)s1` (stereo not drawn), the INHIBITION amounted to 20.4%. For `c1ccc(C(CNc2ncccn2)N2CCOCC2)nc1` (stereo not drawn) the value was 3.48%. For `CCOC(=O)c1c(NC(=O)CN2CCN(C(C)=O)CC2)sc2c1CCC2` the value was 14.2%; for `COCC(=O)N1CCC2(CC1)CC(COC)N(Cc1ccccn1)C2` (stereo not drawn), 26.7%; for `Cn1ccnc1SCCNC1CCN(c2nc3ccccc3s2)CC1`, 34.1%. For `CCC(=O)N1CCC(c2nc(C)ncc2-c2ccncc2)CC1` the value was 19.2%. Take `Cc1ccc(C(=O)N2Cc3c(CN4CCCCC4)nn(C)c3C2)o1`: the INHIBITION worked out at 28.4%. Turning to `Cc1cc(C(=O)NCC(c2ccsc2)N(C)C)no1` (stereo not drawn), the INHIBITION is 24%. As for `Cc1cccc(-c2nccnc2C2CCCN(C)C2)c1C` (stereo not drawn), the INHIBITION turned out to be 35.2%. For `c1ccc(Oc2cccc(OC34CCCN(CC3)C4)c2)cc1` (stereo not drawn) the value was 65.7%. Consider `Cc1nnc(NC(=O)NC2CCOc3ccccc32)s1` (stereo not drawn), for which the INHIBITION was 13.5%. With `CN1CC2(CCN(Cc3cccc(C#N)c3)CC2)CC1=O`, the INHIBITION amounted to 43.1%. Consider `CC(=O)NCc1nnc2n1CCN(Cc1cccs1)C2`, for which the INHIBITION was determined as 76.2%. For `CC(=O)N1CCN(c2ccc(Cl)nn2)C(=O)C1` the value was 40.8%. Consider `COc1cccc(CNC(=O)c2nc3c(s2)CCN(C(C)=O)CC3)c1`, for which the INHIBITION was found to be 10.1%. For the molecule `c1ccc(O[C@@H]2CO[C@@]3(CCCN(CC4CCOCC4)C3)C2)nc1`, the INHIBITION was 32.2%. Regarding `CNC(=O)CN(C)C(=O)Cc1csc(C(C)C)n1`, the INHIBITION was 12.3%.

On to `CSc1nccc(N2CCC(=O)N(CC3CC3)C(C(C)C)C2)n1` (stereo not drawn), for which the INHIBITION is 7.43%.

Regarding `CN1CCOCC2(CCN(Cc3ccc[nH]3)CC2)C1`, the INHIBITION amounted to 18.7%. For `CC(=O)Nc1ncc(S(=O)(=O)Nc2cccc(C)c2)s1` the value was 27.5%; for `N#Cc1cccc(CN2CC[C@@H]3CN(c4ncccn4)CCO[C@@H]3C2)c1`, 56.4%; for `CNC(=O)C1CC2(CCN(C(=O)c3csnn3)CC2)c2ccccc21` (stereo not drawn), 51.3%.

For the molecule `CN(CCO)c1ncc(-c2ccc(NC(=O)[C@@H]3CCCCN3)cc2)cn1`, the INHIBITION was -4.82%. Turning to `CN(Cc1cnn(C)c1)CC1CCCN1c1cccnn1` (stereo not drawn), the INHIBITION worked out at 5.7%. As for `Cn1ccnc1-c1nc(NC2CCCC2)ncc1-c1cccc(F)c1`, the INHIBITION was found to be 63.8%. For `CCCNc1ccc(C(=O)NCCc2cccc(Cl)c2)cn1` the value was 68.8%; for `O=C(Cc1cccc(F)c1)N1CCn2cc(Cn3cccn3)nc2C1`, 26.4%; for `CCN1CCCC1CNC(=O)Cc1c(C)n[nH]c1-c1ccc(F)cc1` (stereo not drawn), 38.8%. In the case of `CC(C)c1nccn1CCC(=O)NCC(C)(O)c1ccco1` (stereo not drawn), the INHIBITION stood at -33.4%.

On to `c1nc(CCC2CCCCN2)cc(N2CCCC2)n1` (stereo not drawn), for which the INHIBITION was 32.8%. With `Cn1cc(-c2cnc3n2CCC32CCN(S(C)(=O)=O)CC2)cn1`, the INHIBITION is listed as -26.1%.

As for `COCCOCC(=O)N(Cc1cccc(C)c1)C(C)C`, the INHIBITION was determined as 5.94%. Consider `Cn1cc(NC(=O)NCc2ccsc2)ccc1=O`, for which the INHIBITION was 16.1%. Take `CCn1cc2c(n1)CN(S(=O)(=O)c1cccnc1)CC2COC` (stereo not drawn): the INHIBITION is listed as 8.85%. For `COCC(=O)N1C[C@H]2CNC[C@@]2(C(=O)NCc2cccc3[nH]ccc23)C1` the value was 13.1%; for `CCc1ccc(NC(=O)C(C)Nc2cccc3c2OCCO3)cc1` (stereo not drawn), 21.3%. For `COCC1CN(C(=O)COc2ccccc2)Cc2cn(C)nc21` (stereo not drawn) the value was 11.5%; for `CSc1nnc(CNC(=O)Nc2ccccc2Br)n1C`, 19.8%.

For `CC(Cn1ccnc1)NC(=O)NCCc1ccc(Cl)s1` (stereo not drawn), the INHIBITION stood at -5.25%. For `CC(C)(O)CN1CC(C)(C)CN(C(=O)CCc2ccccc2)CC1=O` the value was 44.9%; for `COCCN1C[C@@H]2CN(c3ncc(F)cn3)C[C@@H]2C1=O`, 53.4%; for `COc1ccc(NC(C)c2nnnn2-c2ccccc2)cc1F` (stereo not drawn), 54.3%.

For the molecule `CN(C)CC(=O)N1Cc2nc(C(=O)N3CCCN(C)CC3)oc2C1`, the INHIBITION turned out to be -2.26%. For `CCc1nnc2n1CCN(C(=O)c1ccc3c(c1)nnn3C)C2` the value was -8.66%; for `O=C(CN(Cc1cccs1)c1ccc(F)cc1)NC1CCOCC1`, 37.6%; for `CCN(Cc1noc(C2CCC2)n1)C(=O)c1cn2ccsc2n1`, 30%. For `CN1C(=O)CC(c2ccccc2)C12CCN(CCO)CC2` (stereo not drawn) the value was -63.9%; for `Cc1nn(C)c(C)c1CC(=O)N1CCCC(n2ccnc2C)C1` (stereo not drawn), 23.7%; for `COCCn1nc(C(=O)N(C)Cc2cccnc2)ccc1=O`, 6.72%.

With `COCCN1CCOCC2(C1)CN(C(=O)c1conc1C)CCO2` (stereo not drawn), the INHIBITION was 53.4%.

In the case of `O=C(Cc1ccc(F)cc1)NCc1ccc(C(=O)O)o1`, the INHIBITION is recorded as 1.62%. Turning to `CC(=O)N1CCCN(C(=O)c2cnn(-c3ccccc3Cl)c2)CC1`, the INHIBITION is 47%. Take `CCn1c(CC2CCN(C(=O)C3CCOC3)CC2)nn(C)c1=O` (stereo not drawn): the INHIBITION is 56.1%. For `O=C(C1CCC1)N1CCC2(CC1)CNCCO2` the value was -12.4%. For `CC(NC(=O)NC1CCN(Cc2ccncc2)CC1)c1cccc(F)c1` (stereo not drawn) the value was 13%; for `CCn1c(N)nc2cc(C(=O)NCCNc3ncccc3C)cnc21`, -87.1%. For `O=C(C1CC1)N1C[C@@H](F)[C@@H](OCc2nc3ccccc3[nH]2)C1` the value was 7.85%; for `Cc1nc(NC(=O)NCc2nc3cccc(C)c3n2C)oc1C`, 38.6%. For `CNC(=O)c1ccc(NC(=O)NC(C)CCc2cccn2C)c(C)c1` (stereo not drawn), the INHIBITION was 23.7%. On to `COCCN1CCN(Cc2ccc(OCc3nccn3C)cc2)CC1`, for which the INHIBITION was -3.7%. Take `CC(C)N1CCCn2nc(C(=O)NCCc3c[nH]cn3)cc2C1`: the INHIBITION was determined as 18.2%. For `CNC(=O)[C@@H]1CC[C@@H]2[C@@H](CCN2Cc2ccccc2F)O1` the value was 0.804%.

For `COc1cccc(-n2nnc(C(=O)N3CCCC3)c2C)c1`, the INHIBITION is 2.26%.

On to `CCc1noc(C2CCCCN2C(=O)c2sccc2C)n1` (stereo not drawn), for which the INHIBITION is reported as 40.8%. For `CCn1nc2c(cc1=O)CN(CC(=O)Nc1nnc(C)s1)CC2` the value was -29.8%; for `Cn1c(=O)c2cc(C(=O)NCc3ccccn3)ccc2n(C)c1=O`, 26.3%; for `Cc1oncc1C(=O)N1CC[C@H]2[C@@H]1CCC(=O)N2CC1CC1`, 55.4%. On to `COCCNC(=O)[C@@H]1CN(c2ncccn2)C[C@H]2OCC[C@H]21`, for which the INHIBITION is given as 43.9%.

The values are drawn from ChEMBL document CHEMBL4513216, “Probing the Open Global Health Chemical Diversity Library for Multistage-Active Starting Points for Next-Generation Antimalarials” (ACS Infect Dis, 2020).
